These results are taken from PubChem BioAssay.

Activity calls are given as the source filed them.

In experiment [1] the test system is PRMT1 (protein arginine N-methyltransferase 1). The experiment is described as follows: small molecules binding arginine methyltransferase PRMT1 – biochemical, small-molecule microarray, 635 nm fluorescence, primary screen (AID 1088).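 Further: binding of Prmt1 protein to compounds spotted on small-molecule microarray slides.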 The settings on record: higher = more signal.
The nature of experiment [2]: growth effects on S. cerevisiae YJM789 – YJM789 clinical isolate, OD600, 24 h, basal, primary screen (AID 1089).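 Further: growth of clinical yeast isolate S. cerevisiae YJM 789 seeded 1000 cells per well; test concentration not given here.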 The settings on record: higher = more signal, called active from +8 up or from −8 down.
A short description of experiment [3]: S. pombe growth modifiers, basal conditions – strain 972, OD600, 24 h, no modulator, primary screen (AID 1090).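 Further: basal condition with compound alone and no growth modifier present; test concentration not given here.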 The settings on record: S. pombe 972 growth, higher = more signal, called active from +8 up or from −8 down.
A short description of experiment [4]: budding yeast growth modifiers under rapamycin – strain BY4716, OD600, 96 h, primary screen (AID 1091). Further: test concentration not given here. The settings on record: S. cerevisiae BY4716 + rapamycin, higher = more signal, called active from +8 up or from −8 down.
Experiment [5] deals with Torsin-1A-interacting protein 2 (Homo sapiens) (UniProt Q8NFQ8). The experiment is described as follows: small molecules binding lysate-expressed LULL1 – cell lysate, human LULL1 lysate, 635/667 nm fluorescence, primary screen (AID 1092).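 Further: probe is lysate of COS7 cells overexpressing human LULL1; score merges per-feature 667 nm fluorescence with signal-to-noise.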 The conditions noted are these: small-molecule microarray, hLULL1 lysate binding, 635 nm fluorescence; higher = more signal.
Sequence of Torsin-1A-interacting protein 2 (Homo sapiens) (Q8NFQ8 whole entry, looked up): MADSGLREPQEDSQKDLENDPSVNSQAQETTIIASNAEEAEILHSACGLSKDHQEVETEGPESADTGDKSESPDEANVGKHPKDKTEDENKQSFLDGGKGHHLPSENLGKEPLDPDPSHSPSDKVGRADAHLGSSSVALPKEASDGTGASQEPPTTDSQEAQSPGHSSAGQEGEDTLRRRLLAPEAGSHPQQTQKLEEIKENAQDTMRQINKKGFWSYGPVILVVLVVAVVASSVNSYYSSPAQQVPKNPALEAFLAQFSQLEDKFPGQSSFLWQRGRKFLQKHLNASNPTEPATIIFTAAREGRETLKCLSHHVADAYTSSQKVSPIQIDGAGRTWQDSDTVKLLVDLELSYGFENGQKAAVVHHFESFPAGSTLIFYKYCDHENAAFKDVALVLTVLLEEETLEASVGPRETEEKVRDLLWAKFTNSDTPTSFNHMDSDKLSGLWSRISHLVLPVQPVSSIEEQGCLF
Experiment [6] is described as follows: optical density change of DRC41 E. coli – strain DRC41, OD650, 24 h, E. coli filamentation project, primary screen (AID 1093).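 Further: MC1000 strain lacking acrAB efflux and sulA so SOS filamentation is blocked; test concentration not given here.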 The settings on record: E. coli DRC41 growth, higher = more signal, called active from +8 up or from −8 down.
Experiment [7] is described as follows: probe aLefty2 binding to arrayed compounds – biochemical, biotinylated probe, 635/667 nm fluorescence, primary screen (AID 1094).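 Further: score merges spot fluorescence near 667 nm with spot signal-to-noise ratio.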 The settings on record: small-molecule microarray, higher = more signal.
Experiment [8] has as its system Noggin (protein binding on small-molecule microarray). Put plainly: small molecules binding Noggin protein – biochemical, 635/667 nm fluorescence, primary screen (AID 1095).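 Further: score merges 667 nm feature fluorescence with signal to noise over triplicate slides.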 The conditions noted are these: 635 nm fluorescence, higher = more signal.
Experiment [9] deals with Neurogenic locus notch homolog protein 3 (Homo sapiens) (UniProt Q9UM47). The experiment is described as follows: small molecules binding NOTCH3 protein – biochemical, 635/667 nm fluorescence, primary screen (AID 1096). The conditions noted are these: small-molecule microarray, 635 nm fluorescence, higher = more signal.
Sequence of Neurogenic locus notch homolog protein 3 (Homo sapiens) (Q9UM47 whole entry, looked up): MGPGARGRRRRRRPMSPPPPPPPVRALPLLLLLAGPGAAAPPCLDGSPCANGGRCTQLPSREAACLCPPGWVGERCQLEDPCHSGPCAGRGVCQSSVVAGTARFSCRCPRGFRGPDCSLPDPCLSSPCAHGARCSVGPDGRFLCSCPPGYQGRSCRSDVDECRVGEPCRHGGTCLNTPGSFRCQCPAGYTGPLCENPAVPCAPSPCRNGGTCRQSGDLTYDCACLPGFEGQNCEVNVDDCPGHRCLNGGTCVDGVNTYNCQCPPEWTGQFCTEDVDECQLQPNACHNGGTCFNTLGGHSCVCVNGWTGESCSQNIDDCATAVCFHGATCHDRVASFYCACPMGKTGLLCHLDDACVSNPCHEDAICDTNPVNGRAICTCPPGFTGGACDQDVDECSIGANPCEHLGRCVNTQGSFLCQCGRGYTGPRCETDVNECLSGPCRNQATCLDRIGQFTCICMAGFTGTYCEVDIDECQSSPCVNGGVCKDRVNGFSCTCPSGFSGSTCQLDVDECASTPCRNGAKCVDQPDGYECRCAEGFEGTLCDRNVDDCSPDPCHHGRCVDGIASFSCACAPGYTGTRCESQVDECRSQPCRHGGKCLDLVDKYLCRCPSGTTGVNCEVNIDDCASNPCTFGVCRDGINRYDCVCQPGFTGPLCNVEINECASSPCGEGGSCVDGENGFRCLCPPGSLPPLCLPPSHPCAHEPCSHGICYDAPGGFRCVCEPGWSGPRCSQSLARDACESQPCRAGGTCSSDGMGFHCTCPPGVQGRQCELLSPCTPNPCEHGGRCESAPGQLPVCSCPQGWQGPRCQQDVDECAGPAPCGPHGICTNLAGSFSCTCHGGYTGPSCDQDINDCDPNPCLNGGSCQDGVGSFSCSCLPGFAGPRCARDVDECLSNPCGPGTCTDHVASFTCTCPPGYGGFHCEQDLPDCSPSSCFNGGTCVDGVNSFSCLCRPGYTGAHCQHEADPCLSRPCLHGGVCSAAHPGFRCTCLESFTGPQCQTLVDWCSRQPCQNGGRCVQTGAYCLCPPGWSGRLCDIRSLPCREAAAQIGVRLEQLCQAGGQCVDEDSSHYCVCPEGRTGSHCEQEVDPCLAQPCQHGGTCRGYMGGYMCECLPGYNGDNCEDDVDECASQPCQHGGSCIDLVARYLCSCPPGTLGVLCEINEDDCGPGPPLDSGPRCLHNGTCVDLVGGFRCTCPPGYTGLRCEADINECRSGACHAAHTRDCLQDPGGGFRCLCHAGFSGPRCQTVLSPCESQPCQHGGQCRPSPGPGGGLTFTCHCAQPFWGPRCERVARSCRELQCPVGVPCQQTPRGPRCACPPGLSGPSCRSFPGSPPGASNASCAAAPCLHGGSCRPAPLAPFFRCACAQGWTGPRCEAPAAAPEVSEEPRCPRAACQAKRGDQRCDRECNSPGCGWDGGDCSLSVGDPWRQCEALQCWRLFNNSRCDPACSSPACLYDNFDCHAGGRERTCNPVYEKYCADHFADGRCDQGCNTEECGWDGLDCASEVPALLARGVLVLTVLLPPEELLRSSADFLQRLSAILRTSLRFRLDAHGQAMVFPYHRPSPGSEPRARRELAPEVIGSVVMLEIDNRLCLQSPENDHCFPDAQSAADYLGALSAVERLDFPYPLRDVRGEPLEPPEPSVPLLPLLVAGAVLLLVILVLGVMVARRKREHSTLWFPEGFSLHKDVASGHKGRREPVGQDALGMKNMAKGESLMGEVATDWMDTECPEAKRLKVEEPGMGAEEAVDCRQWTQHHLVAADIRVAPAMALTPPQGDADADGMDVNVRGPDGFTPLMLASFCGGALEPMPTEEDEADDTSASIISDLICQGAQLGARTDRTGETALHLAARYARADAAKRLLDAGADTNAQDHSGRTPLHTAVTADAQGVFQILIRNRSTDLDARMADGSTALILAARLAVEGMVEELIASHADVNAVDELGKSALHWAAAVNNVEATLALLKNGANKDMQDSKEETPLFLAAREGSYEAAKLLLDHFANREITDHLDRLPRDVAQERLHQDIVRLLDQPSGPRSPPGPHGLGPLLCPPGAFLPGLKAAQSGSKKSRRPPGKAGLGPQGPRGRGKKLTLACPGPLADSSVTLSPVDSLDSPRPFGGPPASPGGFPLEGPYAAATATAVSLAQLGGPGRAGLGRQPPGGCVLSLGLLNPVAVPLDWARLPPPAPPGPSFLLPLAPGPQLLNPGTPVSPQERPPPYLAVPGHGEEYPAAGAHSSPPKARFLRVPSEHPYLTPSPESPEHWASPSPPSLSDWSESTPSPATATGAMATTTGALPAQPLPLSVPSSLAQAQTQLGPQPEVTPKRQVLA
Experiment [10] can be described thus: probe aEGFR binding to arrayed compounds – biochemical, biotinylated probe, 635/667 nm fluorescence, primary screen (AID 1097).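 Further: probe is a biotinylated anti-EGFR antibody binding compounds printed on slides; score combines fluorescence near 667 nm and signal to noise of each spot.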 The settings on record: small-molecule microarray, higher = more signal.
Experiment [11] concerns Plasmodium falciparum Sir2 (PF13_0152, Sir2A). Put plainly: Plasmodium falciparum Sir2A binding compounds – biochemical, small-molecule microarray, 635 nm fluorescence, primary screen (AID 1098).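 Further: score merges spot fluorescence intensity with its signal-to-noise ratio.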 The settings on record: fluorescence 635 nm, higher = more signal.
Experiment [12] can be described thus: probe aDKK1 binding to arrayed compounds – biochemical, biotinylated probe, 635/667 nm fluorescence, primary screen (AID 1099).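 Further: score merges 667nm spot fluorescence with signal to noise across triplicate slides; reference of the scale not given here.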 The settings on record: small-molecule microarray, higher = more signal.
The nature of experiment [13]: probe aCHRDL2 binding to arrayed compounds – biochemical, biotinylated probe, 635/667 nm fluorescence, primary screen (AID 1100). The conditions noted are these: small-molecule microarray, higher = more signal.
A short description of experiment [14]: change in splice reporter luminescence, either direction, cell-based, HEK293, spliceosome inhibition project, primary screen (AID 1101).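 Further: HEK293 cells carrying a splicing-competent luciferase reporter gene; test concentration not given here.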 The settings on record: HEK293 splicing luciferase reporter, 24 h, higher = more signal, called active from +8 up or from −8 down. A general note: A reporter such as luciferase makes a cellular process visible.
Experiment [15] has as its target Fibroblast growth factor 10 (Homo sapiens) (UniProt O15520). Put plainly: compounds binding fibroblast growth factor 10 – biochemical, small-molecule microarray, 635 nm fluorescence, primary screen (AID 1102). The conditions noted are these: FGF10 binding, fluorescence 635 nm, higher = more signal.
Experiment [16] has as its system glycogen synthase kinase-3 (GSK3A per assay name; protocol says GSK3B). Put plainly: compounds binding glycogen synthase kinase-3 – biochemical, small-molecule microarray, 635 nm fluorescence, GSK3A, primary screen (AID 1103). Further: the record names both GSK3A and GSK3B. The settings on record: fluorescence 635 nm, higher = more signal.
For experiment [17], the target named is Epidermal growth factor receptor (Homo sapiens) (UniProt P00533). The experiment is described as follows: compounds binding epidermal growth factor receptor – biochemical, small-molecule microarray, 635 nm fluorescence, primary screen (AID 1104).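 Further: score merges 667 nm emission intensity with spot signal to noise over triplicate slides.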 The conditions noted are these: EGFR binding, higher = more signal.
Sequence of Epidermal growth factor receptor (Homo sapiens) (P00533 whole entry, looked up): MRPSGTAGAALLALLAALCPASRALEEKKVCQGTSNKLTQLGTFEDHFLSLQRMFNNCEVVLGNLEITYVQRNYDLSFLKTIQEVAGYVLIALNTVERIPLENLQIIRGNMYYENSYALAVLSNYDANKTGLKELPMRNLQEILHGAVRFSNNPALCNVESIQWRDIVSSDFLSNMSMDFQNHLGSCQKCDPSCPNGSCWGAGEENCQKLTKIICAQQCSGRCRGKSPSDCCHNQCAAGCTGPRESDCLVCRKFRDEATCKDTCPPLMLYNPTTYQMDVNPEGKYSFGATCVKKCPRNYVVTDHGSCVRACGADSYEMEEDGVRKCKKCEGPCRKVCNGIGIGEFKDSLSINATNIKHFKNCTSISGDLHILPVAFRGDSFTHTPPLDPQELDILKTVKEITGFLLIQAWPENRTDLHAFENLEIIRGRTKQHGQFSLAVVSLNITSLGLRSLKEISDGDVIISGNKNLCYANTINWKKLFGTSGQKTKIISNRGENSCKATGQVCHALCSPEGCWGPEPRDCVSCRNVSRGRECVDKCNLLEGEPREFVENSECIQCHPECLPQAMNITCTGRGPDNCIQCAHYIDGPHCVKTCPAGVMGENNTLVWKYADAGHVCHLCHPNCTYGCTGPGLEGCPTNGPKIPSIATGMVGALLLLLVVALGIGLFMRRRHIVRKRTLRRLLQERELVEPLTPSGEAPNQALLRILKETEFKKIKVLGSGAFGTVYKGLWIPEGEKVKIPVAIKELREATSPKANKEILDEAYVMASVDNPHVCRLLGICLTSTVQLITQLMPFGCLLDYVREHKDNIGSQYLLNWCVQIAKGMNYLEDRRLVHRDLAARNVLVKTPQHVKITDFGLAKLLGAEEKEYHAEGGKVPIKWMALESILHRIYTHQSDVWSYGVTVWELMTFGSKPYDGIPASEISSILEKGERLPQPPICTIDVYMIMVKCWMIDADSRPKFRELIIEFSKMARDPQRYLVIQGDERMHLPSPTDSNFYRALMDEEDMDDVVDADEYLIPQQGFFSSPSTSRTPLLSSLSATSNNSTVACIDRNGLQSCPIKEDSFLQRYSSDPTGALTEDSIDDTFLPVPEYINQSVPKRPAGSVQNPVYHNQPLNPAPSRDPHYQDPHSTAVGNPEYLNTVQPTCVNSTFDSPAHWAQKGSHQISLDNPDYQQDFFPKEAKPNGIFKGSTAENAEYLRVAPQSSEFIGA
The target of experiment [18] is Follistatin-related protein 3 (Homo sapiens) (UniProt O95633). Put plainly: compounds binding follistatin-related protein 3 – biochemical, small-molecule microarray, 635 nm fluorescence, primary screen (AID 1105).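 Further: score merges emission near 667 nm and signal to noise per printed spot across three slides.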 The conditions noted are these: FSTL3 binding, higher = more signal.
Sequence of Follistatin-related protein 3 (Homo sapiens) (O95633 whole entry, looked up): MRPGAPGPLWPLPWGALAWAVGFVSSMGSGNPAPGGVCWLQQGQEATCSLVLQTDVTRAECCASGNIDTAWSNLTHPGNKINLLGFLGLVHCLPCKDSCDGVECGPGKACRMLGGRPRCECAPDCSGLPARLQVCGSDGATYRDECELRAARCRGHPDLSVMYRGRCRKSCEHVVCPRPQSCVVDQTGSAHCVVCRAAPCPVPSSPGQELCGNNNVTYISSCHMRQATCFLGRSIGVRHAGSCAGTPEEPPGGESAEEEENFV
Experiment [19] deals with Dickkopf-related protein 1 (Homo sapiens) (UniProt O94907). The experiment is described as follows: small molecules binding DKK1 protein – biochemical, small-molecule microarray, 635 nm fluorescence scan, primary screen (AID 1106).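 Further: score merges emission near 667 nm with signal to noise over three replicate slides.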 The settings on record: higher = more signal.
Sequence of Dickkopf-related protein 1 (Homo sapiens) (O94907 whole entry, looked up): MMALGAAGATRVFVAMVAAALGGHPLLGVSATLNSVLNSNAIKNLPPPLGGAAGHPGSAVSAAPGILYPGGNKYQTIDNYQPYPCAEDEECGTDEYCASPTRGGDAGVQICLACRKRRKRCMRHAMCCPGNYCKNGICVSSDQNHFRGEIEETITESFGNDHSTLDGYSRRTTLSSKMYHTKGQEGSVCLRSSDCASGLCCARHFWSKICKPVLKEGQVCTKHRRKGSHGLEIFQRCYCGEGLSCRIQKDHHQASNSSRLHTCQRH
The subject of experiment [20] is Inhibin beta A chain (activin A). The experiment is described as follows: small molecules binding activin A – biochemical, small-molecule microarray, 635 nm fluorescence scan, primary screen (AID 1107).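 Further: mouse activin A protein probed at 4.33 µg/mL on printed slides; score merges bound-protein fluorescence near 667 nm with spot signal-to-noise.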 The settings on record: INHBA, higher = more signal.

Sequence of Fibroblast growth factor 10 (Homo sapiens) (O15520 whole entry, looked up): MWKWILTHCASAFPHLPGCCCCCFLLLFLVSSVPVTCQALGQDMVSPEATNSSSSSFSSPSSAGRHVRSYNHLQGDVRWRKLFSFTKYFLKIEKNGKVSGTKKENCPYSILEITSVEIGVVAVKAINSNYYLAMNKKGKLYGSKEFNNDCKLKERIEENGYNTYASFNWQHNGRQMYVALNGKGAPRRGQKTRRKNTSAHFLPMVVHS

As for `[N-]=[N+]=Nc1ccccc1C[C@]1(C(=O)NCCN2CCOCC2)COC(c2ccc(OCCCO)cc2)=N1`, the composite z-score in [1] amounted to 1.29; in experiment [5], 3.03; in experiment [7] it was 0.194; in experiment [8] it was 0.0424; in experiment [9], 0.0221; in experiment [10] it was 0.0433. Besides, the composite z-score in experiment [11] was 1.01; in experiment [12], 0.424; in experiment [13], 0.909; in experiment [15], 0.318; in experiment [16], 1.3; in [17] it was -0.408. Besides, the values for the composite z-score in [18], in experiment [19] and in experiment [20] were -0.264, 0.234 and 0.472, respectively. In addition, the z-score in experiment [2] is -0.877 (inactive); in experiment [3], -2.27 (inactive); in experiment [4], -1.46 (inactive); in [6] it was 2.56 (inactive); in experiment [14] it was -0.388 (inactive).
For `COc1cc2c(cc1O)C(C1CC1)N(C)CC2` (stereo not given), the composite z-score was 0.153 in experiment [1]; 0.0629 in [5]; 0.0112 in experiment [7]; 0.0427 in experiment [8]; -0.944 in experiment [9]; -0.171 in experiment [10]. Also, the composite z-score in experiment [11] is 0.353; in experiment [12] it was 0.211; in experiment [13] it was 0.583; in experiment [15], -0.382; in [16], -1.3; in experiment [17], -1.17. Besides, the composite z-score was -0.57 in experiment [18], -0.896 in experiment [19] and 0.942 in experiment [20]. Further, the z-score in experiment [2] was 0.814 (inactive); in [3] it was 0.74 (inactive); in experiment [4], -0.531 (inactive); in experiment [6], -0.965 (inactive); in [14], -0.451 (inactive).
In the case of `COCCOC(=O)N1C(=O)[C@@]2(c3ccccc31)[C@H](C(=O)NC[C@H](O)c1ccccc1)[C@H]1C(=O)O[C@H](c3ccccc3)[C@H](c3ccccc3)N1[C@@H]2c1ccc(O)cc1`, the composite z-score in [1] was 1.53; in [5], 3.01; in experiment [7], -0.109; in [8], 0.915; in [9], 1.05; in experiment [10], 0.569. The composite z-score was 1.54 in experiment [11]; 0.804 in experiment [12]; 0.24 in experiment [13]; 1.42 in experiment [15]; 1.32 in experiment [16]; 1.01 in experiment [17]. Further, the composite z-score in [18] was 1.44; in experiment [19] it was 0.827; in experiment [20] it was -0.0795. Further, the z-score in experiment [2] was 0.787 (inactive); in experiment [3], 0.259 (inactive); in experiment [4] it was 2.83 (inactive); in experiment [6] it was 1.14 (inactive); in experiment [14], -0.118 (inactive).
Turning to `CCOC(=O)C[C@H]1[C@H](OC(=O)c2ccccc2-c2ccccc2)[C@@H](NC(=O)c2ccc3ccccc3c2)c2cc(OCCCO)ccc2N1C(=O)c1ccccc1`, the composite z-score in experiment [1] was 0.633; in [5] it was 0.683; in experiment [7] it was -0.0916; in [8] it was 0.554; in experiment [9] it was 0.564; in experiment [10] it was 0.342. Besides, the composite z-score in [11] was 0.162; in experiment [12], -0.154; in experiment [13], -0.559; in experiment [15], 0.792; in [16], 0.601; in experiment [17] it was 0.505. Besides, the composite z-score in experiment [18] is 0.741; in experiment [19], 0.427; in experiment [20], -0.124. The z-score in [2] is 0.393 (inactive); in experiment [3] it was 0.379 (inactive); in [4], 1.98 (inactive); in [6] it was 0.356 (inactive); in [14] it was -0.314 (inactive).
`C=CCNC(=O)[C@H]1[C@@H]2C(=O)O[C@@H](c3ccccc3)[C@@H](c3ccccc3)N2[C@@H](c2ccccc2OCCO)[C@]12C(=O)N(C(=O)OCCOC)c1ccc(C#CC3(O)CCCCCC3)cc12`: the composite z-score is 1.56 in [1]; 3.1 in [5]; -0.0499 in experiment [7]; 0.592 in experiment [8]; 0.759 in experiment [9]; -0.0455 in experiment [10]. Further, the composite z-score was 1.32 in [11]; -0.115 in experiment [12]; 0.457 in experiment [13]; 1.13 in [15]; 0.562 in experiment [16]; 0.383 in experiment [17]. The figures for the composite z-score in [18], in [19] and in experiment [20] were 0.502, -0.515 and 1.07, respectively. Moreover, the z-score in [2] was -0.22 (inactive); in experiment [3], -0.444 (inactive); in experiment [4], 4.93 (inactive); in experiment [6], 1.31 (inactive); in experiment [14], -0.725 (inactive).
